Source: PubChem BioAssay (National Center for Advancing Translational Sciences (NCATS))
Rab9 prom act = activates the Rab9 promoter; AID 485297; 320,000 tested, 2.8% active; Huh7 Rab9 promoter-luciferase reporter, luminescence, 24 h; Potency, µM (titrated, usually from 9.22 µM), for inactives: top-dose activation, negative = inhibition, hits mostly activators; also: % of control where 0% means no effect; nearly all actives have a fitted effect of over 60% in size
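Cell-based reporter: Huh7 stable for Rab9 promoter-driven luciferase, plated in reduced-serum medium with 10% FBS at 1500 cells/well, compound-treated 24 h at 37 °C, luminescence read after 10 min reagent.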
SMN2 splice up = enhancers of SMN2 splice variant expression. HEK293 SMN2-luciferase splicing reporter, luminescence, 30-36 h. Potency, µM (top dose mostly 46.1 µM), for inactives: at the highest dose activity change, positive = activation, hits mostly activators. 210,000 tested, 2.8% active. AID 1458; also: % of control where 0% means no effect; nearly all actives have a fitted effect of over 55% in size
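HEK293 cells carry an SMN2 minigene-luciferase reporter in which exon 7 inclusion puts luciferase in frame. Cells were seeded at 2000 cells/well, attached for 10-12 hours, then exposed to compounds for 30-36 hours at 37C before ONE-Glo luminescence.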
FLuc modulator = counter-screen for miR-21 project: firefly luciferase inhibitors or activators | P08659 | 360,000 tested, 6.9% active | Potency, µM (top dose mostly 57.5 µM), inactives show at the highest dose activity change, negative = inhibition, most hits filed as inhibitors | purified FLuc, Km substrates, luminescence inhibition;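 also: plate controls were vehicle for no effect and reference inhibitor for full effect; nearly all actives have a fitted effect of over 55% in size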
Target sequence (P08659 whole entry, looked up): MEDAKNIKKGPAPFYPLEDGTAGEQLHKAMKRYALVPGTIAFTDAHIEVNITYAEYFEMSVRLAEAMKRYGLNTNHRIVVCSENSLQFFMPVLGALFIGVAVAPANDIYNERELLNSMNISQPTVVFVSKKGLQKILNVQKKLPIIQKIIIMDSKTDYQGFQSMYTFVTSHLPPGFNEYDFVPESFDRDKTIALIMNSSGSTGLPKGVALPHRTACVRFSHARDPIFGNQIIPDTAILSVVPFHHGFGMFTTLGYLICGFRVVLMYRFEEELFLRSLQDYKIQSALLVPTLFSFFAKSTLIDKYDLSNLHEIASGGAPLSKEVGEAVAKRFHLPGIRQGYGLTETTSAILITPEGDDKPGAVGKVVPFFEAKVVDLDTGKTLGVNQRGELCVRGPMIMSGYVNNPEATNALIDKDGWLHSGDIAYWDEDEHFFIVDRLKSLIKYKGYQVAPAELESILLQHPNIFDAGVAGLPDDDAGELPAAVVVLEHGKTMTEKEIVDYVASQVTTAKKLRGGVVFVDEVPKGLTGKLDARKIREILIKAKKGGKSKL
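Purified P. pyralis luciferase (10nM final) with 10uM D-luciferin and 10uM ATP (Km levels) in 50mM Tris acetate pH 7.5, 10mM Mg acetate, 0.01% Tween-20, 0.05% BSA; qHTS 6-point titration, ~60 µM downward; luminescence read.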
NPC1 prom act = activators of NPC1 promoter; AID 485313; 320,000 tested, 2.4% active; Potency, µM (series often up to 9.22 µM), for the others: at the highest dose activation, usual class: activators; Huh7 NPC1 promoter luciferase reporter, 24 h; also: % of control where 0% means no effect; nearly all actives have a fitted effect of over 60% in size
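Luminescence read-out of NPC1 promoter-driven luciferase in stably transfected Huh7 cells; compounds delivered in DMSO and left 24 h at 37C, 5% CO2, qHTS titration format.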
ELG1 genotoxic = induces genotoxicity in HEK293T cells with luciferase-tagged ELG1; HEK293T ELG1-luciferase reporter, luminescence, 16 h; Potency, µM (top dose mostly 46 µM), inactives show top-dose activity change, positive = activation, most hits filed as activators; 330,000 tested, 1.3% active; also: % of control where 0% means no effect; nearly all actives have a fitted effect of over 60% in size
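Step 1: seed 2,000 HEK293T ELG1-luciferase cells per well. Step 2: add compound or DMSO, incubate 16 hr at 37 °C. Step 3: ONE-Glo, 30 min at room temperature, read luminescence.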
ELG1 DNA repair = blocks ELG1-dependent DNA repair in HEK293T cells; HEK293T ELG1-luciferase reporter, luminescence, 16 h; DNA damage induced by 5-fluorouridine; Potency, µM (series often up to 46.1 µM), for inactives: top-dose activity change, negative = inhibition, hits mostly inhibitors; 330,000 tested, 2.3% active; AID 504467; also: % is scaled to controls: 0 for no effect and ±100 for the full control effect; nearly all actives have a fitted effect of over 55% in size
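Overnight (16 hr) co-exposure of 2,000 cells/well to 5-fluorouridine and compound at 37 °C preceded detection. Luciferase was quantified via ONE-Glo luminescence; loss of signal denotes inhibition.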
Numbers without * were called inactive; u = inconclusive; x = no result given; [ ] = another dose, or the depositor's remark. Sampled rows, rich in hits. Any-hit rate of the full collection: about 9.2%. Calls follow the shape of the dose curve; as a rule, active = well fitted curve in the direction sought with a large enough effect; inconclusive = small, poorly fitted or top-dose-only effect, or another doubt; inactive = no such curve, though single readings can be large; an effect the other way counts as inactive or inconclusive. Potency is read from the fitted curve at half-maximal effect.

SMILES	Rab9 prom act	SMN2 splice up	FLuc modulator	NPC1 prom act	ELG1 genotoxic	ELG1 DNA repair
CCn1c(SCC(=O)Nc2nc(-c3ccc(C)cc3)cs2)nnc1-c1ccccc1O	-18.4%	-100.2%	u	-7.8%	-0.1%	16.4µM*
CC(C)(C)c1ccc(/C=C/C(=O)N2CCCCC2)cc1	1.58µM*	12.6µM*	6.75µM*	3.98µM*	u	u
c1ccc2oc(NC3=NCN(CC4CCCO4)CN3)nc2c1 (stereo not given)	3.98µM*	12.6µM*	16.9µM*	u	10µM*	u
Cc1ccc(Cl)cc1NC(=O)CN1C(=O)CCc2ccccc21	x	x	-1.5%	x	x	x
COc1cccc2c1Oc1ncccc1N(c1ccc(C(=O)NCc3cccc(C)c3)s1)C2	x	x	-7.4%	x	x	x
O=C(Nc1ccc(OCC(=O)N2CCOCC2)cc1)c1ccccc1F	27.2%	x	4.78µM*	22.0%	19.7%	u
O=C(CCCN1C(=O)/C(=C/c2cccs2)SC1=S)NNC(=O)c1ccncc1	-0.4%	10.9%	4.4%	-6.3%	0.7%	8.8%
NS(=O)(=O)c1cc(C(=O)Nc2ccc3c(c2)CCC3)ccc1Cl	3.98µM*	x	16.9µM*	3.55µM*	10.3µM*	u
Cc1cc(Nc2nc3ccccc3[nH]c2=O)n(-c2ccccc2)n1	0.6%	12.6µM*	1.8%	-0.3%	20.6µM*	u
C=CCn1c(-c2ccccc2)nc2nc3ccccc3nc21	4.2%	4.2%	16.9µM*	11.8%	-5.5%	3.3%
CCOc1ccc(CCNc2ncnc3onc(-c4ccc(F)cc4)c23)cc1OCC	x	x	0.9%	x	x	x
CCc1ccc(-c2nc(-c3cc4ccccc4oc3=O)sc2C)cc1	x	x	-3.0%	x	x	x
CCOc1ccc(CC(=O)Nc2sc(Cc3ccccc3)cc2C(N)=O)cc1OCC	-0.7%	-18.4%	-2.5%	1.0%	-4.3%	-6.0%
COc1ccc(NC(=O)CCn2cnnn2)cc1	x	x	1.9%	x	x	x
COC(=O)N/N=C/c1cn(Cc2ccccc2F)c2ccccc12	-3.4%	x	-12.3%	-5.4%	0.5%	20.6µM*
O=C(c1cccc(Br)c1)N1CCN(S(=O)(=O)N2CCCCCC2)CC1	4.1%	x	1.2%	-4.1%	-14.3%	0.0%
Nc1ccc(C(=O)N/N=C/c2cn(Cc3ccccc3)c3ccccc23)cc1	-4.9%	x	16.9µM*	-2.6%	0.1%	-19.9%
O=C(CSc1cn(CCNC(=O)c2ccc3ccccc3c2)c2ccccc12)NCc1ccco1	0.0%	-95.0%	-12.5%	0.9%	u	23.1µM*
N#C/C(=C/c1ccc(N2CCCCC2)o1)C(=O)Nc1ccc(Cl)cc1	2.24µM*	3.16µM*	0.601µM*	2µM*	2.31µM*	u
OC(COc1ccc2cc(Br)ccc2c1)CN1CCN(c2ccccn2)CC1 (stereo not given)	-5.3%	x	-5.5%	-5.2%	u	13.8%
CC(C)(C)NC(=O)CSc1nc(-c2ccc(F)cc2)cs1	2µM*	14.1µM*	6.75µM*	3.55µM*	u	u
O=C(N1CCC(n2nc(-c3ccccc3)oc2=O)CC1)C1(c2ccccc2)CC1	-1.2%	x	2.1%	-1.2%	-5.9%	u
COC(=O)CSc1nnc(-c2ccc(OC)c(OC)c2)o1	-1.9%	0.5%	-22.5%	-4.9%	1.1%	-14.6%
O=C(Nc1cc(C(=O)Nc2ccccc2C(=O)O)cc(C(=O)Nc2ccccc2C(=O)O)c1)c1ccccc1	-3.1%	x	3.4%	0.0%	23.0%	-1.2%
Cc1ccc(CNC(=O)C2CCN(S(=O)(=O)c3ccc4c(c3)CCCN4C(=O)C3CCC3)CC2)cc1	x	x	2.3%	x	x	x
CS/C(N)=N/C(=S)Nc1cccc(Cl)c1	u	x	19µM*	u	9.2%	u
CSc1ccc(/C=C/c2nc3ccccc3n2S(=O)(=O)c2ccc(F)c(C)c2)cc1	x	x	0.269µM*	x	x	x
